Source: PubChem BioAssay
A selection: hits, their analogues and other compounds. The true share with any hit is near 18%.
PLK1 PBD block: inhibitors of human PLK1 polo-box domain binding | P53350 | Plk1 PBD binding of FITC phosphopeptide, fluorescence polarization | Potency, µM, for inactives: max response, negative = inhibition, hits mostly inhibitors | actives 2.8% (n = 360,000) | AID 720504; note: series mostly up to about 57 µM; nearly all actives have a fitted effect of over 65% in size
GCN5L2 inh: GCN5L2 (KAT2A) acetyltransferase inhibition. GCN5L2 HAT assay, ThioGlo1 CoA-SH fluorescence. Potency, µM (top dose mostly 58.9 µM), for the others: at the highest dose activity change, negative = inhibition, actives largely listed as inhibitors. actives 0.21% (n = 390,000)
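Titration-based screen in which CoA formation is detected via maleimide probe ThioGlo1 (50uM) turning fluorescent on thiol reaction; substrates H3(1-25) 75uM and acetyl-CoA 70uM, GCN5L2 20nM, 20 min incubation at room temperature.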
VDR inh: blocks the human vitamin D receptor; actives 0.93% (n = 400,000); VDR-SRC2-3 peptide fluorescence polarization, 2 h; P11473; Potency, µM, for inactives: max response, negative = inhibition, usual class: inhibitors
Target sequence (P11473 whole entry, looked up): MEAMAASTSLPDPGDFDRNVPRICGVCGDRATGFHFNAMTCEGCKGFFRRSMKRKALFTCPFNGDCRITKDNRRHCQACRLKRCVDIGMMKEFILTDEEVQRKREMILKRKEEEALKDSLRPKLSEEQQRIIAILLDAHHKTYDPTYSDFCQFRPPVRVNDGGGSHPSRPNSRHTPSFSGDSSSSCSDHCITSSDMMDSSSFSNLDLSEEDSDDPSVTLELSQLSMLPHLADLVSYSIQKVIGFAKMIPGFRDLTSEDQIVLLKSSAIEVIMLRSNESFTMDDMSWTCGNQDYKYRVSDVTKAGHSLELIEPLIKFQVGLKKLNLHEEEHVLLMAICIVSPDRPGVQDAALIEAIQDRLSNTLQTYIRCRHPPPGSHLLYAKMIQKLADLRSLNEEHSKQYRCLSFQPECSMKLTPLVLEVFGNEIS
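After 23 nl compound addition and a short centrifugation, plates sat for 2 hours at ambient temperature; polarization of fluorescence then indicated loss of VDR binding to peptide SRC2-3.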
TDP1 cell noCPT: qHTS for Inhibitors of human tyrosyl-DNA phosphodiesterase 1 (TDP1): qHTS in cells in absence of CPT; DT40 Tdp1-/- hTDP1 cells, no CPT, ATP luminescence, 48 h; Potency, µM (series often up to 46.2 µM), for the others: top-dose activity change, negative = growth inhibition, usual class: inhibitors; actives 15% (n = 420,000); note: nearly all actives have a fitted effect of over 55% in size
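Stably hTDP1-transfected Tdp1-null chicken DT40 cells were treated with library compounds minus camptothecin and grown for at least 48 hr at 37 °C, after which cellular ATP was quantified by luminescence.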
TDP1 inh: TDP1 (human) enzyme inhibition; Q9NUW8; actives 0.28% (n = 350,000); Potency, µM (titrated, usually from 130 µM), inactives show at the top dose activity change, negative = inhibition, most hits filed as inhibitors; AID 485290; recombinant TDP1, AlphaScreen DNA substrate cleavage; note: nearly all actives have a fitted effect of over 40% in size
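Here, a 5' biotin and 3' phosphotyrosine-FITC DNA oligonucleotide reports Tdp1 activity: intact substrate bridges AlphaScreen beads, while cleavage leaves a 3' phosphate and drops signal. All incubations at room temperature.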
TDP1 cell CPT: growth inhibition of DT40 Tdp1-/-;hTDP1 cells with camptothecin (screen for TDP1 inhibitors); AID 686979; actives 12% (n = 420,000); chicken DT40 Tdp1-/-;hTDP1 cells + 20 nM CPT, ATP luminescence, 48 h; Potency, µM (top dose mostly 46.2 µM), without a hit: at the top dose activity change, negative = growth inhibition, actives largely listed as inhibitors; note: nearly all actives have a fitted effect of over 55% in size
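Chicken DT40 Tdp1-/- cells complemented with human TDP1, 400 cells/well, exposed to compounds plus 20 nM camptothecin for at least 48 h at 37 C; viability read as ATP content by CellTiter-Glo luminescence.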
An asterisk follows results filed as active; ? = inconclusive; . = no result shown; [ ] = remark or other dose. Calls come from the whole dose curve; as a rule, active = well fitted curve in the direction sought with a large enough effect; inconclusive = small, poorly fitted or top-dose-only effect, or another doubt; inactive = no such curve, though single readings can be large; an effect the other way counts as inactive or inconclusive. % is set by controls: 0 for no effect and ±100 for the full control effect; potency is the fitted concentration of half-maximal effect.

SMILES	PLK1 PBD block	GCN5L2 inh	VDR inh	TDP1 cell noCPT	TDP1 inh	TDP1 cell CPT
OC(c1ccccc1)(c1ccccc1)c1nccc2ccccc12	-3%	.	-13%	?	.	-28%
CN(c1ccccc1)C(CNS(=O)(=O)c1ccccc1)c1ccccc1 (configuration not stated)	.	-19%	13%	?	3%	?
COc1ccc(-c2csc(C(O)c3ccc(F)c(OC)c3)n2)cn1 (configuration not stated)	-9%	.	.	23µM*	.	16µM*
O=C(NCc1cccc(Br)c1)C1CC(c2ccccc2C(F)(F)F)=NO1 (configuration not stated)	-1%	29%	1%	18µM*	1%	?
COc1ccc(S(=O)(=O)c2c(O)c3ccc(C(=O)Nc4cccc(F)c4)cc3[nH]c2=O)cc1	-11%	-9%	?	-3%	4%	6%
Cc1cc(NS(=O)(=O)c2ccc3c(c2)CCC(=O)N3)ccc1Cl	.	.	.	.	0%	.
Nc1cc(S(=O)(=O)N2CCCCC2)ccc1N1CCCCC1	-1%	-9%	-8%	?	2%	?
C[C@@H]1CCCCCCCCC(=O)OCCN1C(=O)OC(C)(C)C	1%	-2%	-20%	?	-3%	16µM*
COc1ccccc1N(CC(=O)Nc1cc(C)on1)S(=O)(=O)c1ccc(Cl)cc1	-1%	-22%	11%	18µM*	5%	18µM*
CCOC(=O)c1cc(-c2ccc(F)cc2)n(CCC(=O)Nc2ccccc2OC)c1C	.	-3%	-7%	21µM*	8%	?
Cc1cc(NC(=O)c2cc3n(n2)C(C(F)(F)F)CC(c2ccco2)N3)n(-c2ccccc2)n1 (configuration not stated)	-1%	-1%	-2%	15µM*	1%	?
COC(=O)C1=C[C@@H](C(=O)OC)C2C3=C(C(=O)[C@]2(CC(C)C)NC(=O)c2ccccc2)[C@H](C)n2c(=O)n(-c4ccccc4)c(=O)n2[C@@H]3C1 (some centres not stated)	.	.	-9%	.	-11%	.
Cc1ccc(Cl)cc1N1CCN(C(=O)c2ccc3c(c2)CCN3S(C)(=O)=O)CC1	.	-14%	.	.	5%	.
O=C(Nc1cc(S(=O)(=O)N2CCOCC2)ccc1Cl)C(=O)c1c(-c2ccccc2)cc2ccccn12	0%	-1%	3%	23µM*	4%	21µM*
CCCc1ccc(-c2cc(C(=O)NCCc3ccc(S(N)(=O)=O)cc3)c3ccccc3n2)cc1	-2%	-8%	-6%	12µM*	3%	15µM*
COc1ccc(OC)c(S(=O)(=O)N2c3cc(F)ccc3CCC2C)c1 (configuration not stated)	-4%	.	-1%	?	-1%	7.3µM*
Cc1ccc(NC(=O)CNC(=O)CN2C(=O)c3ccccc3C2=O)cc1	-3%	.	.	-1%	.	1%
C[C@H](NC(=O)c1ccco1)C(=O)N1CCN(c2ccc(C(F)(F)F)cn2)CC1	-2%	0%	-7%	?	0%	-17%
CCOC(=O)N1CCN(C(=O)c2cc(S(=O)(=O)N3CCCC3)cn2C)CC1	-7%	-3%	-3%	6%	-9%	-4%
O=[N+]([O-])c1ccc(N/N=C/c2sc(N3CCOCC3)nc2-c2ccccc2)c(S(=O)(=O)Nc2ccccc2Cl)c1	?	-8%	-1%	1.8µM*	1%	3.3µM*
O=C(O)c1cccc(NC(=S)N/N=C/c2ccccc2OCc2cccc(Br)c2)c1	?	?	?	?	.	23µM*
CN(C)CCN(Cc1ccccc1)C(=O)c1[nH]c(C(F)(F)F)nc1-c1ccccc1	-9%	.	.	?	.	-15%
CCc1c(-c2cccc(OC)c2)ncn1Cc1cccc(-c2ccccc2)c1	-12%	.	.	8.2µM*	.	6.5µM*
Nc1ccc2c(c1)Cc1c(F)cccc1-2	8%	.	8%	?	.	11%
CC(C)(C)n1nnnc1CN1CCN(C(c2ccccc2)c2ccccc2)CC1	-9%	-6%	-14%	18µM*	0%	?
SMILES	PLK1 PBD block	GCN5L2 inh	VDR inh	TDP1 cell noCPT	TDP1 inh	TDP1 cell CPT
Cc1cccc(C)c1OCc1nc2c3c(-c4ccccc4)c(-c4ccccc4)oc3ncn2n1	.	-7%	-18%	-11%	3%[2.28 µM]	-4%
O=C(Nc1ccccc1)c1ccccc1C(=O)N1CCCCC1	-4%	-7%	?	-7%	0%	-6%
Cc1oc2c(c1C(=O)Nc1cccc(Br)c1)C1=NCCN1C=N2	.	2%	5%	-8%	6%	-6%
CN1CCN(c2ncc3nc(-c4cn(C)c5ccccc45)c(=O)n(C)c3n2)CC1	.	-19%	-6%	23µM*	.	23µM*
CCn1c(-c2ccc(C)cc2)nn(CC(=O)NCCc2ccccc2)c1=S	-15%	-1%	-24%	2.9µM*	2%	2.9µM*
O=C(NCc1ccncc1)c1ccc2nc(Cc3ccccc3F)oc2c1	2%	3%	-3%	?	7%	26µM*
N#Cc1nc(-c2ccc(F)cc2)oc1N1CCCC1	15µM*	4%	-18%	21µM*	2%	7.3µM*
COc1cc2c(cc1N)-c1ccc(N)cc1C2=O	0%	.	.	16µM*	.	?
CCOc1ccc2nc(NCCO)[nH]c2c1	-3%	-4%	15%	-23%	5%	-16%
O=C(Cc1ccccc1F)NNC(=O)c1ccncc1	-18%	2%	-3%	18%	3%	5%
COc1cc(CN(C(=O)c2cccc(C)c2)c2ccccn2)cc(OC)c1OC	.	-11%	13%	13µM*	-1%	13µM*
Cn1c(Sc2ccc(C(=O)O)cc2[N+](=O)[O-])nnc1-c1ccccc1	4.2µM*	-5%	79µM*	?	-8%	21µM*
COc1cc(O)c(CCC(=O)c2ccc(OC)c(OC)c2)c(OC)c1	8%	-22%	-9%	?	4%	21µM*
Cc1ccccc1-c1cc(C(=O)NCc2cccc(Br)c2)nn1CC1CC(c2cccc([N+](=O)[O-])c2)=NO1 (configuration not stated)	-12%	-5%	-11%	?	2%	-26%
COc1ccc2oc(-c3ccccc3)c(OC)c(=O)c2c1	.	.	.	?	15%	?
COc1ccc(NC(=O)c2cc(-c3ccccn3)nc3ccccc23)c(OC)c1	0%	-6%	8%	15µM*	7%	29µM*
O=C(COC(=O)c1ccc(O)cc1O)NC1CC1	5%	0%	-18%	10%	-4%	-3%
COc1ccc(N2C(=O)C3C4C=CC(C4)C3C2=O)c(OC)c1 (configuration not stated)	0%	3%	14%	-6%	4%	-4%
